# Source: PubChem BioAssay (NCATS)
# Results filed as inconclusive are left out. Entries that show only a call come without a potency. Unmarked numbers belong to inactive results. Active and inactive are the calls of the source. Calls follow the shape of the dose curve; as a rule, active = well fitted cell-killing curve with a large enough effect; inconclusive = small, poorly fitted or top-dose-only effect, or effect the other way; inactive = flat fitted curve, though single readings scatter.
# Key:
# Experiment in all cases: Primary qHTS to identify gynecologic anti-cancer compounds using libraries of approved drugs and bioactive compounds (AID 1345084); also: nearly all actives have a fitted effect of over 55% in size
# CAOV3 = conditions: Gynecologic cancer cell panel viability, ATPlite luminescence, 48 h; series mostly up to 57.5 µM
# Procedure, shortened: (§1)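 Five-concentration response, 48 h; readout is ATP-driven luciferase luminescence.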
# CASKI = conditions: Gynecologic cancer cell panel viability, ATPlite luminescence, 48 h; series mostly up to 57.5 µM
# Procedure, shortened: as §1
# Es-2 = conditions: Gynecologic cancer cell panel viability, ATPlite luminescence, 48 h; series mostly up to 57.5 µM
# Procedure, shortened: as §1
# HeLa = conditions: Gynecologic cancer cell panel viability, ATPlite luminescence, 48 h; series mostly up to 57.5 µM
# Procedure, shortened: as §1
# Hek293T = conditions: Gynecologic cancer cell panel viability, ATPlite luminescence, 48 h, control line for the selectivity index; series mostly up to 57.5 µM
# Procedure, shortened: as §1
# JEG-3 = conditions: Gynecologic cancer cell panel viability, ATPlite luminescence, 48 h; series mostly up to 57.5 µM
# Procedure, shortened: as §1
# OV90 = conditions: Gynecologic cancer cell panel viability, ATPlite luminescence, 48 h; series mostly up to 57.5 µM
# Procedure, shortened: as §1
# Potency is read from the fitted curve at half-maximal effect.
smiles,measurement,setting,value
CCC(C)C(=O)OC12C(OC(C)=O)C(C)C3(O)C(C=C(CO)CC4(O)C(=O)C(C)=CC43)C1C2(C)C (configuration not stated),Potency,CAOV3,inactive
same,Potency,CASKI,inactive
same,Potency,Es-2,316 nM (active)
same,Potency,HeLa,inactive
same,Potency,Hek293T,inactive
same,Potency,JEG-3,inactive
CC(=O)NC(C)c1cnc(-c2cnc(Oc3ccc(OC(C)C)cc3)s2)s1 (configuration not stated),Potency,CAOV3,inactive
same,Potency,CASKI,inactive
same,Potency,HeLa,inactive
same,Potency,Hek293T,inactive
same,Potency,JEG-3,inactive
same,Potency,OV90,inactive
C/C=C(/C)C(=O)OC1CC(C)(C)CC2C3=CCC4C5(C)CCC(O[C@@H]6O[C@H](C(=O)O)[C@@H](O)[C@H](O)[C@H]6O[C@@H]6O[C@H](CO)[C@H](O)[C@H](O[C@@H]7OC[C@H](O)[C@H](O)[C@H]7O[C@@H]7O[C@H](CO)[C@@H](O)[C@H](O)[C@H]7O)[C@H]6O)C(C)(C)C5CCC4(C)C3(C)C(O)C(O)C12CO (some centres not stated),"activity change, negative = cytotoxicity",CAOV3,-23.4% [at 6.55 µM]
same,"activity change, negative = cytotoxicity",CASKI,-3.66% [at 6.55 µM]
same,"activity change, negative = cytotoxicity",Es-2,-27.7% [at 6.55 µM]
same,"activity change, negative = cytotoxicity",HeLa,-5.95% [at 6.55 µM]
same,"activity change, negative = cytotoxicity",JEG-3,-6.95% [at 6.55 µM]
COc1cc(N2CCC(N)CC2)ccc1Nc1ncc(Cl)c(-c2c[nH]c3ccccc23)n1,Potency,CAOV3,22.4 µM (active)
same,Potency,CASKI,28.2 µM (active)
same,Potency,Es-2,inactive
same,Potency,HeLa,3.98 µM (active)
same,Potency,JEG-3,inactive
CC(=O)Nc1cccc(Nc2ncnc(N3CCC(OCc4ccc(OC(F)(F)F)cc4)CC3)n2)c1C,Potency,CAOV3,inactive
same,Potency,CASKI,inactive
same,Potency,Es-2,inactive
same,Potency,HeLa,inactive
same,Potency,JEG-3,inactive
same,Potency,OV90,inactive
C/C=C(\C)C(=O)OC1C(C)C2(O)C(C=C(CO)CC3(O)C(=O)C(C)=CC32)C2C(C)(C)C12OC(=O)C(C)C (configuration not stated),Potency,CAOV3,inactive
same,Potency,CASKI,inactive
same,Potency,Es-2,inactive
same,Potency,HeLa,inactive
same,Potency,Hek293T,inactive
same,Potency,OV90,inactive
C/C=C(\C)C(=O)OC1C(C)C2(O)C(C=C(CO)CC3(O)C(=O)C(C)=CC32)C2C(C)(C)C12OC(C)=O (configuration not stated),Potency,CAOV3,inactive
same,Potency,CASKI,inactive
same,Potency,Es-2,224 nM (active)
same,Potency,HeLa,inactive
same,Potency,Hek293T,inactive
same,Potency,JEG-3,inactive
C/C=C(\C)C(=O)O[C@@H]1[C@@H](C)[C@]2(O)[C@@H]3C=C(C)C(=O)[C@H]3CC(CO)=C[C@H]2C2C(C)(C)[C@@]21OC(=O)C(C)CC (some centres not stated),Potency,CAOV3,inactive
same,Potency,CASKI,inactive
same,Potency,Es-2,355 nM (active)
same,Potency,HeLa,inactive
same,Potency,Hek293T,inactive
O=C(Nc1cccc([N+](=O)[O-])c1)c1cccc(S(=O)(=O)N2CCCCCC2)c1,Potency,CAOV3,inactive
same,Potency,CASKI,inactive
same,Potency,Es-2,inactive
same,Potency,HeLa,inactive
same,Potency,JEG-3,inactive
Cc1ccc(OC[C@H](O)[C@H](C)NC(C)C)c2c1CCC2,Potency,CAOV3,inactive
same,Potency,CASKI,inactive
same,Potency,Es-2,inactive
same,Potency,HeLa,inactive
same,Potency,Hek293T,inactive
same,Potency,JEG-3,inactive
same,Potency,OV90,inactive
CC(C)CCNC(=O)c1ccc2c(c1)nc(Nc1n[nH]c3ccc(-c4ccccc4OC(F)(F)F)cc13)n2C1CCC(O)CC1 (configuration not stated),Potency,CAOV3,inactive
same,Potency,CASKI,inactive
same,Potency,Es-2,inactive
same,Potency,HeLa,inactive
same,Potency,Hek293T,inactive
same,Potency,JEG-3,inactive
same,Potency,OV90,inactive
COc1ccccc1C(=O)Nc1cccc(NC(=O)c2cccc(C)c2)c1,Potency,CAOV3,inactive
same,Potency,CASKI,inactive
same,Potency,Es-2,inactive
same,Potency,HeLa,inactive
same,Potency,Hek293T,inactive
same,Potency,JEG-3,inactive
same,Potency,OV90,inactive
Cc1cc(-c2cnc(N)c3c(-c4ccc5scnc5c4)csc23)n(C)n1,Potency,CAOV3,inactive
same,Potency,CASKI,inactive
same,Potency,Es-2,inactive
same,Potency,HeLa,inactive
same,Potency,Hek293T,inactive
same,Potency,JEG-3,inactive
Cc1cc2c(c(=O)o1)C=C1CC[C@H]([C@H](C)Cn3cnc(=N)c4[nH]cnc43)C[C@@H]1O2,Potency,CAOV3,inactive
same,Potency,CASKI,inactive
same,Potency,Es-2,inactive
same,Potency,HeLa,inactive
same,Potency,Hek293T,inactive
same,Potency,JEG-3,inactive
same,Potency,OV90,inactive
Cc1cc(F)c(C(=O)Nc2cccc(-c3nncn3C(C)C)n2)cc1-n1cnc(C2CC2)c1,Potency,CAOV3,inactive
same,Potency,CASKI,inactive
same,Potency,Es-2,inactive
same,Potency,Hek293T,inactive
same,Potency,JEG-3,inactive
same,Potency,OV90,inactive
COc1ccc(CN2CCN(C(=O)CCNC(=O)c3ccc(C(C)(C)C)cc3)CC2)cc1,Potency,CAOV3,inactive
same,Potency,CASKI,inactive
same,Potency,Es-2,inactive
same,Potency,HeLa,inactive
same,Potency,JEG-3,inactive
same,Potency,OV90,inactive
C=C(C)C(=O)OC1CC2(C)OC(=CC2=O)C(=C)CC2OC(=O)C(=C)C12 (configuration not stated),Potency,CASKI,inactive
same,Potency,Es-2,4470 nM (active)
same,Potency,HeLa,inactive
same,Potency,Hek293T,6.31 µM (active)
same,Potency,JEG-3,inactive
O=C(NNc1nc2cc(F)ccc2n2cccc12)c1cnccn1,Potency,CASKI,inactive
same,Potency,Es-2,7080 nM (active)
same,Potency,HeLa,inactive
same,Potency,Hek293T,3.55 µM (active)
same,Potency,JEG-3,inactive
same,Potency,OV90,5.01 µM (active)
C=C1C(=O)O[C@@H]2/C=C(\CO)CC/C=C(/C=O)C[C@@H](O)[C@@H]12,Potency,CASKI,inactive
same,Potency,Es-2,31600 nM (active)
same,Potency,HeLa,inactive
same,Potency,Hek293T,28.2 µM (active)
same,Potency,JEG-3,inactive
CC(C)n1nc(C#Cc2ccccc2)c2c(N)ncnc21,Potency,CASKI,inactive
same,Potency,Es-2,inactive
same,Potency,HeLa,inactive
same,Potency,Hek293T,inactive
same,Potency,OV90,inactive
